These results are taken from PubChem BioAssay (NCI).

Compounds without any hit were thinned out: in the full panel of roughly 83,000, 20% have a hit.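 Single-concentration screen, 48 h exposure, 96-well plates. Endpoint: percent growth. Below 10 = active.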 A number with no mark means an inactive call. Activity calls are given as the source filed them.

What all share (assay): NCI-60 one-dose screen, 48 h (100 = growth as untreated, 0 = no growth, -100 = all killed)
One test concerns SK-MEL-2 melanoma. The note with it: 10 µM unless noted.
The next test deals with EKVX NSCLC. The note with it: 10 µM unless noted.
A further test relates to SN12C renal. As to conditions: 10 µM unless noted.
For the next test, the system named is UO-31 renal. As to conditions: 10 µM unless noted.
For the next test, the system named is TK-10 renal. As to conditions: 10 µM unless noted.
Another test relates to ACHN renal. The note with it: 10 µM unless noted.
The subject of another test is CAKI-1 renal. The note with it: 10 µM unless noted.
The next test relates to A498 renal. The note with it: 10 µM unless noted.
In the next test the test system is CCRF-CEM leukemia. As to conditions: 10 µM unless noted.
The test system of the next test is MOLT-4 leukemia. As to conditions: 10 µM unless noted.
The subject of a further test is SR leukemia. As to conditions: 10 µM unless noted.
The next test concerns RPMI-8226 leukemia. As to conditions: 10 µM unless noted.
The next test relates to OVCAR-8 ovarian. The note with it: 10 µM unless noted.
The test system of the next test is OVCAR-5 ovarian. The note with it: 10 µM unless noted.
Another test deals with OVCAR-4 ovarian. The note with it: 10 µM unless noted.
Another test concerns SK-OV-3 ovarian. The note with it: 10 µM unless noted.
The subject of a further test is IGROV1 ovarian. The note with it: 10 µM unless noted.
The next test has as its system OVCAR-3 ovarian. As to conditions: 10 µM unless noted.
A further test concerns HS 578T breast. The note with it: 10 µM.
A further test has as its system NCI/ADR-RES ovarian. The note with it: 10 µM unless noted.

Regarding `FC(F)(F)c1ccc(/C=N/Nc2nnc3n2N=C(c2ccc(Cl)cc2)CS3)cc1`, the growth in the test on SK-MEL-2 melanoma was 84.2%; in the test on EKVX NSCLC it was 66.3%; in the test with SN12C renal, 57.8%; with UO-31 renal, 39.7%; in the test with TK-10 renal, 53.1%; with ACHN renal it was 28.4%. Besides, the growth is 63.5% in the test on CAKI-1 renal; 69.9% in the test with A498 renal; 99.4% in the test on CCRF-CEM leukemia; 79.5% with MOLT-4 leukemia; 79.7% in the test with SR leukemia; 85.1% in the test on RPMI-8226 leukemia. Also, the growth in the test on OVCAR-8 ovarian is 19.9%; in the test with OVCAR-5 ovarian, 92.7%; in the test on OVCAR-4 ovarian it was 17.4%; in the test on SK-OV-3 ovarian, 40.8%; in the test on IGROV1 ovarian, 49.2%; with OVCAR-3 ovarian, 46.7%. Further, the results for the growth in the test on HS 578T breast and with NCI/ADR-RES ovarian were 8.3% (active) and 47.4%, respectively.

As to `COc1ccc(NC(=O)/C=C/c2ccc(NC(=O)N3CCCC3)cc2)cn1`, the growth is 104% in the test on SK-MEL-2 melanoma; 92.8% in the test with EKVX NSCLC; 98.7% with SN12C renal; 100% with UO-31 renal; 104% in the test with TK-10 renal; 114% with ACHN renal. In addition, the growth in the test on CAKI-1 renal was 100%; with A498 renal, 99.4%; in the test with CCRF-CEM leukemia, 97%; with MOLT-4 leukemia, 101%; with SR leukemia, 106%; in the test with RPMI-8226 leukemia, 99.5%. The growth in the test on OVCAR-8 ovarian was 101%; in the test on OVCAR-5 ovarian, 113%; with OVCAR-4 ovarian, 101%; in the test with SK-OV-3 ovarian, 101%; in the test with IGROV1 ovarian, 105%; with OVCAR-3 ovarian, 103%. For the same compound, the growth is 95.9% in the test on HS 578T breast and 107% in the test on NCI/ADR-RES ovarian.

For `CN1CCN(Cc2ccc(NC(=O)c3cncc(C#Cc4cnc5cccnn45)c3)cc2C(F)(F)F)CC1`, the growth was -58.6% (active) in the test with SK-MEL-2 melanoma; -39.1% (active) in the test with EKVX NSCLC; 3.05% (active) in the test with SN12C renal; 0.419% (active) in the test on UO-31 renal; -4.27% (active) with TK-10 renal; 5.04% (active) in the test on ACHN renal. Also, the growth is 5.93% (active) in the test with CAKI-1 renal; -33.1% (active) with A498 renal; 5.9% (active) with CCRF-CEM leukemia; -1.76% (active) in the test with MOLT-4 leukemia; 5.44% (active) in the test on SR leukemia; -20.1% (active) in the test with RPMI-8226 leukemia. In addition, the growth with OVCAR-8 ovarian was 5.17% (active); with OVCAR-5 ovarian, 12.7%; in the test with OVCAR-4 ovarian, -21.7% (active); with SK-OV-3 ovarian, 7.64% (active); in the test on IGROV1 ovarian it was 5.12% (active); in the test on OVCAR-3 ovarian, 1.49% (active). The growth in the test on NCI/ADR-RES ovarian was 18.3%.

Consider `COc1ccc2c(c1)CCCC21C(=O)Nc2ccccc21` (configuration not stated), for which the growth in the test with SK-MEL-2 melanoma was 96%; in the test with EKVX NSCLC it was 104%; in the test on SN12C renal it was 101%; in the test with UO-31 renal, 82.4%; in the test with TK-10 renal it was 95.4%; with ACHN renal, 105%. In addition, the growth in the test with CAKI-1 renal is 103%; in the test with A498 renal, 99.7%; in the test with CCRF-CEM leukemia it was 97.9%; in the test on MOLT-4 leukemia, 76.2%; in the test on SR leukemia it was 80.5%; with RPMI-8226 leukemia it was 96.9%. The growth was 95.5% with OVCAR-8 ovarian; 106% in the test with OVCAR-5 ovarian; 98.8% in the test with OVCAR-4 ovarian; 100% in the test with SK-OV-3 ovarian; 102% with IGROV1 ovarian; 69.6% with OVCAR-3 ovarian. For the same compound, the growth is 107% in the test on HS 578T breast and 104% with NCI/ADR-RES ovarian.

Take `CN=C1C=C/C(=N/N=c2/ccn(O)cc2C)C=C1C`: the growth with SK-MEL-2 melanoma is 97.6%; in the test on EKVX NSCLC, 87.4%; in the test with SN12C renal it was 90%; in the test with UO-31 renal, 77.6%; in the test on TK-10 renal, 118%; with ACHN renal it was 93.8%. Further, the growth in the test on CAKI-1 renal was 93.9%; in the test on A498 renal it was 96%; in the test with CCRF-CEM leukemia it was 105%; in the test with MOLT-4 leukemia, 89.1%; with SR leukemia, 90.5%; in the test on RPMI-8226 leukemia, 77.1%. In addition, the growth in the test with OVCAR-8 ovarian was 94.2%; in the test on OVCAR-5 ovarian, 83.2%; in the test on OVCAR-4 ovarian, 97.5%; with SK-OV-3 ovarian it was 102%; in the test with IGROV1 ovarian, 129%; in the test on OVCAR-3 ovarian, 117%. For the same compound, the growth in the test with HS 578T breast is 110%; in the test with NCI/ADR-RES ovarian, 97.4%.

Turning to `FC1(F)CCN(Cc2c[nH]c3cc(Cl)ccc23)C[C@H]1CCc1ccccc1`, the growth is 76.6% with SK-MEL-2 melanoma; 63% in the test with EKVX NSCLC; 54.3% with SN12C renal; 42% with UO-31 renal; 61.6% in the test on TK-10 renal; 62.5% in the test with ACHN renal. Moreover, the growth was 62.1% in the test on CAKI-1 renal; 82% in the test with A498 renal; 45.9% in the test on CCRF-CEM leukemia; 26.7% in the test on MOLT-4 leukemia; 51.6% in the test on SR leukemia; 34% in the test on RPMI-8226 leukemia. In addition, the growth with OVCAR-8 ovarian was 47.7%; in the test with OVCAR-5 ovarian it was 80.5%; in the test on OVCAR-4 ovarian, 56.7%; with SK-OV-3 ovarian, 84%; with IGROV1 ovarian, 40.8%; with OVCAR-3 ovarian it was 54.6%. In the test with NCI/ADR-RES ovarian, the growth is 37.2%.

Turning to `COC(=O)CNS(=O)(=O)c1ccc2c(c1)Cc1cc(S(=O)(=O)NCC(=O)OC)ccc1-2`, the growth in the test on SK-MEL-2 melanoma is 108%; in the test with EKVX NSCLC, 99.6%; with SN12C renal it was 97.5%; in the test with UO-31 renal it was 87.1%; with TK-10 renal, 107%; in the test with ACHN renal it was 102%. For the same compound, the growth in the test on CAKI-1 renal was 92.1%; in the test with A498 renal, 106%; in the test with CCRF-CEM leukemia, 104%; in the test with MOLT-4 leukemia it was 99.8%; in the test on SR leukemia, 102%; with RPMI-8226 leukemia it was 103%. The growth in the test on OVCAR-8 ovarian is 97.3%; in the test with OVCAR-5 ovarian, 103%; in the test with OVCAR-4 ovarian it was 102%; in the test on SK-OV-3 ovarian, 97.7%; in the test with IGROV1 ovarian, 96.5%; in the test on OVCAR-3 ovarian, 102%. Also, the figures for the growth in the test with HS 578T breast and with NCI/ADR-RES ovarian were 95.7% and 105%, respectively.

On to `O=C(/C=C/c1cccc([N+](=O)[O-])c1)c1ccc(Nc2nc(N3CCCCC3)nc(N3CCCCC3)n2)cc1`, for which the growth in the test with SK-MEL-2 melanoma is 105%; with EKVX NSCLC, 92.3%; in the test with SN12C renal, 96.3%; with UO-31 renal, 75.1%; with TK-10 renal, 108%; in the test on ACHN renal it was 102%. Besides, the growth in the test on CAKI-1 renal was 89.6%; in the test with A498 renal, 80.9%; with CCRF-CEM leukemia it was 104%; in the test on MOLT-4 leukemia, 93.4%; in the test with SR leukemia, 90.6%; in the test on RPMI-8226 leukemia, 7.95% (active). The growth with OVCAR-8 ovarian is 95.2%; in the test on OVCAR-5 ovarian, 110%; with OVCAR-4 ovarian, 97.6%; in the test with SK-OV-3 ovarian, 97.4%; with OVCAR-3 ovarian it was 91.5%; with HS 578T breast it was 103%. Also, the growth in the test on NCI/ADR-RES ovarian was 103%.
